# Source: PubChem BioAssay (several laboratories)
# The list is not random: actives were taken first. Their share in the collection is about 5.3%.
# M18AAP inhibitor = PfM18AAP inhibitors, malaria aminopeptidase, primary screen, biochemical, QFRET, recombinant enzyme; H-Glu-NHMec fluorogenic cleavage; 1.2% of 290,000 active; AID 1822, 2009; inhibition, % at 7.35 µM; M18 aspartyl aminopeptidase (Plasmodium falciparum 3D7);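 active means inhibition above the campaign mean inhibition over all tested compounds plus 3 SD, cut at about 28% in these data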;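 further: 0% = plate median of test compound wells and 100% = 2 mM ZnCl2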
# ALR H2O2 inh = inhibitors of human ALR sulfhydryl oxidase, primary screen, biochemical, H2O2 detection, HRP-luminol luminescence, single point. FAD-linked sulfhydryl oxidase ALR (Homo sapiens), P55789. purified ALR, DTT oxidation. inhibition, % (no concentration beside the values). AID 485317, 2010. 3.8% of 290,000 active;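 active means mean replicate inhibition above about 79%, with every replicate also reaching it, limit read from the data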
# Target sequence (P55789 whole entry, looked up): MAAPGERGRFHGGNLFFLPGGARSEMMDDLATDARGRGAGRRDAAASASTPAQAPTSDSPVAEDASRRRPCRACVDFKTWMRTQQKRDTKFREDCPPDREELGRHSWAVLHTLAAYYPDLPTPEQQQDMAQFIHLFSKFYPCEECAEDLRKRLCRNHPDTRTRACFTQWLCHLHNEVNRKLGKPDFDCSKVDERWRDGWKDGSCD
# HIF act = HIF pathway transcriptional activators, primary screen, cell-based, U2OS HRE-luciferase, luminescence; U2OS HRE-luciferase reporter; normalized: DMSO 0%, desferrioxamine 100%; activation, % at 7.5 µM (by protocol); 0.32% of 300,000 active; AID 1910, 2009;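 active means mean activation of at least 10% of the iron chelator positive control signal, with at least half of replicates also reaching 10%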
# SUMO Mot1 rescue = yeast Mot1-301 growth rescue at high temperature, primary screen, SUMOylation pathway inhibitor project, S. cerevisiae, ATP luminescence, 38.5C. S. cerevisiae Mot1-301 growth rescue; percent above DMSO median, 100 means doubled. growth rescue, % at 18.8 µM. 1% of 320,000 active;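 active means every valid replicate shows activation above 250% relative to neutral control wells; inactive means the rest, any valid replicate at or below 250%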;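 further: OY570 slx delta 5 strain wells were the positive control but not used for scaling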
# Numbers without * were called inactive; . = no result shown.
SMILES,M18AAP inhibitor,ALR H2O2 inh,HIF act,SUMO Mot1 rescue
COc1cc(C(=O)Nc2cccc(C(C)=O)c2)cc(OC)c1OC,-0.1,4.1,1.8,-17.8
COc1ccc2c(c1)c(C(=O)CNc1nc(C)cs1)c(C)n2C,-0.6,98.4*,0.0,134.5
CCOc1ccc(S(=O)(=O)NNS(=O)(=O)c2ccc(C)cc2C)cc1,14.6,99.2*,1.4,-4.2
O=C(CSc1nc(=O)n(CCCN2CCOCC2)c2c1CCC2)Nc1ccc([N+](=O)[O-])cc1,.,98.2*,-6.4,153.7
CN1CCN(C=NC2=NN(c3cccc(C(F)(F)F)c3)CC2)CC1,-1.9,98.8*,-0.1,105.1
Cc1[nH]c2ccc(C(=O)N3CCCC3)cc2c1C,6.1,90.4*,0.1,33.3
CCC1CCCCN1S(=O)(=O)c1ccc(NC(=O)c2nc(S(C)(=O)=O)ncc2Cl)cc1 (configuration not stated),-94.4,77.1*,.,-29.8
O=S(=O)(c1cccc(-c2n[nH]c(=S)n2Cc2ccccc2)c1)N1CCOCC1,15.1,50.1,-0.7,15.2
CCOc1ccc(C(=O)NCC2CCCO2)cc1OCC (configuration not stated),0.9,-0.7,11.3*,1.8
C=CCNc1nc(-c2cccs2)c(CC(=O)O)s1,-2.1,11.6,0.1,2.7
CC(C)CNc1c(N)c(=O)oc2ccccc12,19.5,99.0*,-0.2,1.3
NS(=O)(=O)c1ccc(NNC(=O)c2ccc(Br)o2)c([N+](=O)[O-])c1,.,86.3*,.,-27.4
Cc1ccc(S(=O)(=O)N2CCCC(C(=O)O)C2)s1 (configuration not stated),9.6,86.7*,.,343.5
CCn1c(-c2ccc(F)cc2)n[nH]c1=S,3.9,-1.1,-0.1,-6.0
CCOc1cc(-c2cc(-c3ccc(C)o3)nc(N)c2C#N)ccc1O,-7.4,79.8*,2.2,1.5
Cc1csc(NC(=O)CSC2=NCCS2)n1,-5.4,99.2*,0.0,-9.5
O=C(O)CCc1ccc(-c2cccs2)n1Cc1ccco1,-15.8,99.0*,0.1,-7.0
CCOC(=O)NNc1ccccc1,-0.1,-9.5,-0.5,141.2
COc1cccc(/C=N/NC(=S)Nc2cccc(S(=O)(=O)N(C)C)c2)c1,-3.1,4.6,0.5,-16.7
CC(c1ccccc1)n1c(Cn2ncc3ccccc3c2=O)n[nH]c1=S (configuration not stated),7.2,39.7,-0.8,-7.9
CCOC(=O)c1c(-c2ccccc2)[nH]c2ccc(O)cc12,8.9,98.0*,-0.4,-7.6
Cc1n[nH]c(=S)n1/N=C/c1ccc(-c2ccccc2[N+](=O)[O-])o1,7.2,-18.5,0.1,173.3
CC1CCCC(NC(=O)c2ccc3c(c2)N(Cc2ccccc2)C(=O)CS3=O)C1C (configuration not stated),3.1,7.0,-0.3,-11.8
CSc1sc(-c2ccnc(=S)[nH]2)c(-c2ccccc2)c1C#N,11.2,96.0*,0.1,33.9
Cc1ccc(/C=N/Nc2ncnc3nc[nH]c23)cc1,8.1,64.9,2.4,2.8
SMILES,M18AAP inhibitor,ALR H2O2 inh,HIF act,SUMO Mot1 rescue
CNC(=O)c1ccc(-c2nc(-c3ccccc3)cs2)cc1,4.0,-2.7,2.5,229.5
C1=C(c2ccco2)N2CCN=C2S1,7.8,80.2*,0.2,-0.7
CCCC(=O)NC(c1ccc(OC)cc1)c1ccc2cccnc2c1O (configuration not stated),5.6,.,73.5*,65.3
CCCN1CCN(CCCNC(=O)CCNC(=O)Cn2ccc3ccccc3c2=O)CC1,0.5,-9.0,-4.1,.
O=C(OCC(=O)C12CC3CC(CC(C3)C1)C2)c1ccc(O)cc1O,.,-7.9,-0.2,4.8
O=C(NNc1ccccc1[N+](=O)[O-])Nc1ccc(Cl)c(Cl)c1,27.8,-7.7,0.3,-8.6
Cc1sc(NC(=O)CSc2nc(N)cc(N)n2)c(C#N)c1C,9.5,6.4,0.2,318.6*
CC(=O)Nc1c(O)nc(SCC(=O)Nc2ccc(C(C)=O)cc2)[nH]c1=O,1.1,98.4*,.,0.7
Cc1ccc(NC(=O)CN(C)CC(=O)Nc2ccc(N3CCOCC3)cc2)cc1F,2.8,32.5,-0.8,-40.7
Cc1ccc(C)c(/C=C/C(=O)c2ccccc(=O)c2O)c1,24.9,96.7*,2.4,41.7
CC(C)(C)c1ccc(C(=O)NCCC(=O)NCc2cccs2)cc1,0.8,-3.1,-0.4,-7.1
COc1cc(/C=C2\SC(=Nc3ccc(O)cc3)NC2=O)cc(OC)c1OC,-16.7,-29.6,1.3,3.0
Cc1sc2ncnc(Sc3nnnn3-c3ccc(Cl)cc3)c2c1C,-1.7,-3.4,16.9*,33.4
CCN(CCNS(=O)(=O)c1ccc2[nH]c(=O)sc2c1)c1ccccc1,4.0,98.2*,-0.1,2.1
CCCC1CCc2c(sc(N)c2C(N)=O)C1 (configuration not stated),-9.3,.,0.2,-14.9
Nc1ccc(N(CCO)CCO)cc1,21.5,97.2*,-0.1,-11.1
O=C(CCC(=O)Nc1ccc(F)cc1)N/N=C/c1ccccc1O,6.3,0.7,3.9,-10.7
CCN(CC)c1ccc(C2C(C(=O)OCCOC)=C(C)NC3=C2C(=O)CC(C)(C)C3)cc1 (configuration not stated),16.3,98.7*,-0.2,1.4
COc1ccc(C2C(C(C)=O)=C(O)C(=O)N2CCc2c[nH]c3ccccc23)cc1OC (configuration not stated),2.9,-16.0,0.4,3.8
CCOC(=O)c1ccc(NC(=O)CC2OCCN(CC)C2=O)cc1 (configuration not stated),-2.5,86.0*,0.2,.
Cc1ccc(NC(=O)CSc2nc(-c3ccco3)nc3cc(=O)[nH]n23)c(Cl)c1,-1.9,98.9*,1.1,-11.2
COc1cccc(NC(=O)c2cc3ccccc3o/c2=N\O)c1,15.0,-1.2,-1.7,-10.3
Fc1ccc(CN2C3=NCCCN3c3ccccc32)cc1,-10.6,2.6,-0.6,-3.1
CCOc1ccccc1NC(=S)N1CCN(c2ccccc2)CC1,-2.9,98.5*,-6.8,-0.3
COc1cc(NC(=O)c2cccc(C)c2)ccc1NC(=O)c1cc2ccccc2o1,-1.9,-7.5,-4.4,3.6
SMILES,M18AAP inhibitor,ALR H2O2 inh,HIF act,SUMO Mot1 rescue
CC(OC(=O)Cn1[nH]c(=O)c2ccccc2c1=O)C(=O)NC1(C#N)CCCCC1 (configuration not stated),.,-2.5,-33.4,-20.6
CCn1c(CN2CCOCC2)nnc1SCC(=O)Nc1ccccc1Cl,-4.3,.,-0.6,123.9
Nc1ccc(CCc2nc3ccccc3o2)cc1,3.7,91.5*,1.7,146.2
CN(CC(=O)NCCC1=CCCCC1)S(=O)(=O)c1ccc2c(c1)CCC(=O)N2,0.1,-5.1,0.1,-11.4
O=C1[C@@H]2Cc3c([nH]c4ccccc34)C(c3cccc([N+](=O)[O-])c3)N2C(=O)CN1C1CCN(Cc2ccccc2)CC1 (some centres not stated),-8.2,-8.8,-35.3,-12.9
Cc1cccc(N(CC(=O)NCc2ccc(F)cc2)C(=O)c2csnn2)c1C,2.3,0.3,-0.3,0.5
